Test results taken from the supplement of paper PMC10981050.
Values joined by “and” are separate entries in the source; they are usually repeats but may differ in a detail not shown here. Equal values may be shown once. Where a name gives a salt, the structure may show the parent alone.

Assays:
Experiment in all cases: cell viability relative to vehicle control; higher = less cytotoxic
Conditions in all cases: 10 µM
K562 = test system: K562
Outline: (§1)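 Mutant clones made by CRISPR editing and their isogenic wild-type counterparts, from four leukaemia lines, were exposed to a single 10 µM dose of each library compound for 48 h. The supernatant was then removed and CellTiter-Glo luminescence was read. Viability was reported as percent of the on-plate vehicle control.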

MARIMO = test system: MARIMO
Outline: as §1

MOLM14 = test system: MOLM14
Outline: as §1

OCI-AML2 = test system: OCI-AML2
Outline: as §1

Row | Structure (SMILES) | cell viability (K562; SRSF2 genotype: SRSF2 P95H/wt) | cell viability (K562; SRSF2 genotype: SRSF2 wt/wt) [%] | cell viability (MARIMO; SRSF2 genotype: SRSF2 P95H/wt) [%] | cell viability (MARIMO; SRSF2 genotype: SRSF2 wt/wt) [%] | cell viability (MOLM14; SRSF2 genotype: SRSF2 P95H/wt) [%] | cell viability (MOLM14; SRSF2 genotype: SRSF2 wt/wt) [%] | cell viability (OCI-AML2; SRSF2 genotype: P95H/wt) [%] | cell viability (OCI-AML2; SRSF2 genotype: wt/wt) [%]
1 | COc1ccc2cc1Oc1ccc(cc1)C[C@H]1c3cc(c(OC)cc3CCN1C)Oc1c(O)c(OC)cc3c1[C@H](C2)N(C)CC3 [(+)-Fangchinoline] | 4.1% and 4.98% | 3.92 | 12.2 | 1.33 | 0.71 | 0.57 | 0.52 | 0.71
2 | O=c1cc(N2CCOCC2)oc2c(-c3ccccc3)cccc12 | 76.7% and 86.9% | 91.8 | 66.6 | 64.8 | 51.5 | 45.6 | 47.5 | 49.4
3 | CC(C)(Sc1cc(C(C)(C)C)c(O)c(C(C)(C)C)c1)Sc1cc(C(C)(C)C)c(O)c(C(C)(C)C)c1 [Probucol] | 98.5% and 99.2% | 102 | 99.7 | 105 | 102 | 105 | 105 | 103
4 | O=c1[nH]nc2c3c(cccc13)N=C(CN1Cc3ccccc3C1)N2 | 69.4% and 77.8% | 66.3 | 93 | 108 | 74.5 | 65.6 | 69.7 | 86.2
5 | NC(C=O)C(O)C(O)C(O)CO (stereo not given) [Glucosamine sulfate] | 99.5% and 102% | 100 | 101 | 105 | 104 | 108 | 104 | 104
6 | CCOc1cc2ncc(C#N)c(Nc3ccc(OCc4ccccn4)c(Cl)c3)c2cc1NC(=O)/C=C/CN(C)C [Neratinib (HKI-272)] | 68.5% and 66.3% | 62.6 | 42.1 | 41.8 | 54.1 | 53.4 | 13.3 | 36.9
7 | Cc1cc(=O)c2c(O)c3c(cc2o1)OC(C)(C)[C@@H](O[C@@H]1O[C@H](CO)[C@@H](O)[C@H](O)[C@H]1O)C3 [Sec-O-Glucosylhamaudol] | 105% and 101% | 114 | 106 | 98.7 | 109 | 101 | 94 | 91.3
8 | N[C@@H](CSCCB(O)O)C(=O)O [BEC Hydrochloride] | 105% and 101% | 96.8 | 99.4 | 114 | 101 | 104 | 109 | 111
9 | Cc1c(C)c2c(c(C)c1OC(=O)CCC(=O)OCCOCCOCCO)CCC(C)(CCCC(C)CCCC(C)CCCC(C)C)O2 (stereo not given) [Tocofersolan] | 78.2% and 80.7% | 92.4 | 80.3 | 63.5 | 87.2 | 97.2 | 59.5 | 77.4
10 | C=C1C(=O)O[C@H]2[C@H]1CC/C(C)=C/CC[C@@]1(C)O[C@@H]21 [Parthenolide ((-)-Parthenolide)] | 18.9% and 9.99% | 26.7 | 8.78 | 8.07 | 1.59 | 0.67 | 0.71 | 0.34
11 | O=S(=O)(c1ccc2c(c1)C(=NO)c1cc(S(=O)(=O)N3CCCCC3)ccc1-2)N1CCCCC1 | 0.51% and 0.55% | 0.51 | 3.1 | 0.51 | 0.31 | 30.1 | 0.87 | 0.36
12 | O=C(O)c1ccc(Cl)cc1O [4-Chloro-2-hydroxybenzoic acid] | 108% and 109% | 98.6 | 104 | 103 | 101 | 107 | 101 | 115
13 | N#Cc1cc2cc(CN3CCC(Nc4ncnc5sc(CC(F)(F)F)cc45)CC3)ccc2[nH]1 | 3.53% and 2.57% | 19.3 | 44.3 | 51.2 | 22.6 | 23.4 | 0.63 | 21.5
14 | O=C(O)c1ccc2c(c1)nc(Nc1cccc(Cl)c1)c1ccncc12 [cx-4945 (Silmitasertib)] | 49.9% and 60.1% | 63.7 | 49.7 | 47.3 | 26.9 | 34 | 5.84 | 22.2
15 | Cc1nc(Nc2cnn(C3CCNCC3)c2)nc2c1N(C)C(=O)c1cc3ccccc3cc1N2C | 56% and 67.5% | 60.7 | 50.7 | 63.7 | 15.9 | 5.53 | 19.2 | 22
16 | C[C@H](CC[C@@]1(O)O[C@H]2C[C@H]3[C@@H]4CC=C5C[C@@H](O[C@@H]6O[C@H](CO)[C@@H](O[C@@H]7O[C@@H](C)[C@H](O)[C@@H](O)[C@H]7O)[C@H](O)[C@H]6O[C@@H]6O[C@@H](C)[C@H](O)[C@@H](O)[C@H]6O)CC[C@]5(C)[C@H]4CC[C@]3(C)[C@H]2[C@@H]1C)CO[C@@H]1O[C@H](CO)[C@@H](O)[C@H](O)[C@H]1O [Protodioscin] | 0.86% and 0.6% | 3.02 | 0.64 | 0.77 | 0.49 | 0.55 | 0.74 | 0.5
17 | Nc1ncnc2n[nH]c(Nc3ccc(F)cc3)c12 | 86.7% and 96.4% | 82.6 | 70 | 67.5 | 69.2 | 71.8 | 65.5 | 63.8
18 | Nc1[nH]c(=O)ncc1Br [5-Bromocytosine] | 102% and 99.4% | 105 | 101 | 103 | 104 | 105 | 98.1 | 108
19 | C[C@@H]1C/C=C/C=C/C=C/C=C/[C@H](O[C@@H]2O[C@H](C)[C@@H](O)[C@H](N)[C@@H]2O)C[C@@H]2O[C@](O)(C[C@@H](O)C[C@H]3O[C@@H]3/C=C/C(=O)O1)C[C@H](O)[C@H]2C(=O)O [Natamycin] | 102% and 105% | 102 | 100 | 105 | 98.5 | 104 | 101 | 110
20 | CCCCC1=NC2(CCCC2)C(=O)N1Cc1ccc(-c2ccccc2-c2nnn[nH]2)cc1 [Irbesartan (Avapro)] | 85.5% and 88.8% | 86.3 | 88.7 | 101 | 90 | 85.5 | 95.7 | 94.1

Row | Structure (SMILES) | cell viability (K562; SRSF2 genotype: SRSF2 P95H/wt) | cell viability (K562; SRSF2 genotype: SRSF2 wt/wt) [%] | cell viability (MARIMO; SRSF2 genotype: SRSF2 P95H/wt) [%] | cell viability (MARIMO; SRSF2 genotype: SRSF2 wt/wt) [%] | cell viability (MOLM14; SRSF2 genotype: SRSF2 P95H/wt) [%] | cell viability (MOLM14; SRSF2 genotype: SRSF2 wt/wt) [%] | cell viability (OCI-AML2; SRSF2 genotype: P95H/wt) [%] | cell viability (OCI-AML2; SRSF2 genotype: wt/wt) [%]
21 | CC1(C)O[C@H]2CC(=O)OC[C@]23[C@H]2CC[C@@]4(C)[C@H](c5ccoc5)OC(=O)[C@H]5O[C@]54[C@]2(C)C(=O)C[C@@H]13 [Limonin] | 98% and 110% | 109 | 97.3 | 109 | 102 | 109 | 111 | 102
22 | Cc1[nH]c2ccccc2c1CCNCc1ccc(/C=C/C(=O)NO)cc1 [Panobinostat (LBH589)] | 1.37% and 8.1% | 2.36 | 3.16 | 7.58 | 0.67 | 0.53 | 1.13 | 1.48
23 | CCc1c(O)cc(O)c(C(=O)c2ccc(OCCN3CCOCC3)c(OC)c2)c1CC(=O)N(CCOC)CCOC | 20.4% and 29.7% | 25.7 | 29.3 | 25.4 | 2.57 | 2.85 | 19.3 | 21.8
24 | CCc1ccc(CCOc2ccc(CC3SC(=O)NC3=O)cc2)nc1 (stereo not given) [Pioglitazone hydrochloride (Actos)] | 100% and 97% | 93.4 | 104 | 102 | 96.4 | 100 | 95.7 | 93.5
25 | CCCCNc1ncc(-c2ccc(CN3CCOCC3)cn2)c(NC2CCC(O)CC2)n1 (stereo not given) | 70.7% and 94.8% | 88 | 60.7 | 62.3 | 7.3 | 4.78 | 16.1 | 22.9
26 | O=C(CCN1CCN(C(=O)OCc2cc(Cl)cc(Cl)c2)CC1)c1ccc2[nH]c(=O)oc2c1 | 88.6% and 96.5% | 94.5 | 87.2 | 106 | 83.1 | 98.8 | 88.2 | 109
27 | COc1cc(N2CCC(N(C)C)CC2)ccc1Nc1ncc(Cl)c(Nc2ccccc2P(C)(C)=O)n1 | 41.2% and 62.9% | 34.2 | 34 | 27.2 | 1.15 | 3.56 | 4.59 | 12.3
28 | C=CC(=O)Nc1cccc(Oc2nc(Nc3ccc(N4CCN(C)CC4)cc3OC)ncc2Cl)c1 | 102% and 107% | 103 | 85.8 | 98.7 | 57.6 | 84.8 | 92 | 83.9
29 | Cc1cc(C)nc(NC(=S)N2CCN(Cc3ccc(C(F)(F)F)cc3)CC2)c1 | 71.2% and 80.6% | 73.2 | 67.4 | 64.5 | 77.3 | 86.6 | 37.8 | 54
30 | Nc1ncc(-c2ccnc(Nc3ccncc3)n2)c(CC2CC2)n1 | 69% and 73.7% | 74.2 | 69.8 | 66.9 | 44.8 | 43.8 | 43.3 | 45.2
31 | COC(=O)C=Cc1ccc(O)cc1 [Methyl 4-hydroxycinnamate] | 95% and 87.9% | 82.3 | 83.5 | 97.5 | 85.6 | 95.2 | 105 | 105
32 | COc1ccc(-c2cc(=O)c3c(OC)c(OC)c(OC)c(OC)c3o2)cc1 [Tangeretin (Tangeritin)] | 95.5% and 98.4% | 103 | 91.7 | 90.8 | 96 | 102 | 82.9 | 88.1
33 | CCOC(=O)c1cccc(N)c1 [Ethyl 3-Aminobenzoate methanesulfonate] | 96.7% and 92.4% | 85.1 | 87.2 | 96.5 | 88.7 | 96.5 | 94.2 | 90.7
34 | COc1ccc(-c2nc3cc(C4=NNC(=O)CC4C)ccc3[nH]2)cc1 (stereo not given) [Pimobendan (Vetmedin)] | 59.4% and 65.2% | 68.4 | 65.5 | 57.5 | 68 | 83.6 | 89.3 | 84.4
35 | CC(C)C[C@H](NC(=O)[C@H]1O[C@@H]1C(=O)O)C(=O)NCCCCN=C(N)N | 106% and 111% | 114 | 99.6 | 104 | 101 | 104 | 108 | 115
36 | CC(C)=CCCC(C)(O)C1CCC2(C)C1C(O)CC1C3(C)CCC(OC4OC(CO)C(O)C(O)C4OC4OC(CO)C(O)C(O)C4O)C(C)(C)C3CCC12C [(20R)Ginsenoside Rg3] | 105% and 103% | 99.1 | 107 | 122 | 108 | 109 | 105 | 128
37 | COc1cc2nc(N3CCCN(C)CC3)nc(NC3CCN(Cc4ccccc4)CC3)c2cc1OC | 6.31% and 1.97% | 3.98 | 0.75 | 0.69 | 0.24 | 0.26 | 0.23 | 0.28
38 | OC[C@H]1OC(O)[C@H](O)[C@@H](O)[C@H]1O (stereo partly drawn) [D-Galactose] | 101% and 103% | 98.2 | 103 | 105 | 103 | 103 | 105 | 108
39 | N#C/C(=C(/N)Sc1ccc(N)cc1)c1ccccc1C(F)(F)F | 85.3% and 90.9% | 85.1 | 54 | 46.4 | 82.4 | 91.5 | 67.7 | 61.3
40 | OC[C@H]1O[C@@H](OCCc2ccc(O)cc2)[C@H](O)[C@@H](O)[C@@H]1O [Salidroside (Rhodioloside)] | 101% and 105% | 102 | 106 | 104 | 105 | 109 | 101 | 94.6
